CHT PAM – human CHT allosteric activation; CHT-expressing cells, membrane potential dye, choline EC20; stronger effect = higher value; LV-AA mutant CHT in HEK293 cells; B-score at 10 µM; 310,000 compounds, 0.49% hits;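 active = initial fluorescence not abnormally high and integrated response B-score, plate-corrected, over 3 SD above library mean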
Target sequence (Q9GZV3 whole entry, looked up): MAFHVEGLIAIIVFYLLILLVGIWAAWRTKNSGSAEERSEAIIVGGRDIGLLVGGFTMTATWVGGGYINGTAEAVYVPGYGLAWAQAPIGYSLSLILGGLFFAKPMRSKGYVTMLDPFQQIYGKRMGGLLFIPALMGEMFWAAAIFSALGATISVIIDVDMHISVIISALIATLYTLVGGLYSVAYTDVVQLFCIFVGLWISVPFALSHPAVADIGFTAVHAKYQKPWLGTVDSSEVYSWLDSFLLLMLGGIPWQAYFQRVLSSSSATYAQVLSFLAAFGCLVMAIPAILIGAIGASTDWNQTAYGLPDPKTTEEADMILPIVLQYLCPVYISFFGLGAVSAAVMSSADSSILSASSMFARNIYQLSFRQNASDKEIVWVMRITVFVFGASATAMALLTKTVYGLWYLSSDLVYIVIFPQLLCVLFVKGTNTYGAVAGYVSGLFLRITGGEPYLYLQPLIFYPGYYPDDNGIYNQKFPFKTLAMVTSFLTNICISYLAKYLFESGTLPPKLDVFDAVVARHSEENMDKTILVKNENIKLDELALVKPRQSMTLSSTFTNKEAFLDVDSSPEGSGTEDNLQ
beta cell repl – inducers of beta-cell replication in MIN6 cells; MIN6 cells proliferation, ATPlite luminescence, 48 h; cells starved in 0.2% serum; 100% = growth in 10% serum; proliferation, % at 10 µM; 330,000 compounds, 0.29% hits; AID 2380;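 active = compounds whose signal lies at least 3.5 SD above the mean of all wells on their plate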;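 note: 0% = DMSO-treated cells in low-serum medium and 100% = 10% serum control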
CHT inh – human CHT choline transport inhibition | CHT-expressing cells, membrane potential dye, choline response; stronger effect = lower value | B-score at 10 µM | 310,000 compounds, 0.86% hits | AID 488975;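 active = B-score over 3 SD under the library average, and starting fluorescence ratio not unusually high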;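 note: choline stimulus applied at its EC90 after an EC20 pre-addition; B-score computed on integrated fluorescence ratio after choline addition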
H9c2 TAG inh – reduces triacylglycerol accumulation in H9c2 cells | Nile Red lipid (TAG) fluorescence; cells loaded with 200 µM oleic acid | inhibition, % at 12.5 µM | 230,000 compounds, 0.66% hits | AID 651582;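 active = pattern-corrected inhibition of lipid staining of at least 50% with the nuclear-stain viability signal not falling by more than 50%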;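 note: 0% = DMSO wells and 100% = triacsin C control wells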
CHT block conf – confirmation of human choline transporter CHT inhibitors; 2,400 compounds, 70% hits; CHT-expressing cells, choline membrane potential dye; LV-to-AA substituted CHT, HEK293 cells; shares compounds with CHT inh; AID 493221; CHT activity remaining % of control (stronger effect = lower value), % at 10 µM;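 active = choline transporter activity left, mean of duplicates at 10 µM, below buffer-only control mean minus 3 SD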;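 note: depolarization triggered by choline at its EC90 following an EC20 pre-addition; 0% = hemicholinium-3 full block and 100% = buffer-only control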
HEK293 CHT ctr – activity in parental HEK293 cells lacking CHT; shares compounds with CHT inh; membrane potential dye, choline response; active = decrease or increase beyond buffer ±3SD; membrane potential ratio readout (active if shifted either direction beyond buffer ±3SD; no single direction) at 10 µM; 2,400 compounds, 4% hits;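 note: parental cells lack the transporter so any hit is non-specific; ratio is peak minus trough fluorescence over baseline after EC90 choline challenge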
Active calls of the source: *; i = inactive; . = no result given. Most compounds without a hit are left out; they make up all but 1.7% or so of the library.

SMILES	CHT PAM	beta cell repl	CHT inh	H9c2 TAG inh	CHT block conf	HEK293 CHT ctr
CCCCn1c(SCC(=O)OC)nc2c1c(=O)n(C)c(=O)n2C	i	-1	i	.	.	.
Cc1cccc(C)c1NC(=O)CN(C)C(=O)c1ccccc1OCc1ccc(F)cc1	i	-1	i	-8	.	.
Cc1ccc(C2CC2C(=O)NNC(=S)Nc2cccc(Cl)c2)cc1 (centres undefined)	i	-3	-12*	.	43%*	i
Cc1nc(N2CCN(C(=O)c3ccco3)CC2)c2c3c(sc2n1)CCCC3	i	-3	i	.	.	.
O=C(NNC(=S)NC1CCCCC1)c1cccs1	i	-4	i	.	.	.
COc1ccccc1C(=O)Nc1onc(C)c1C#N	i	0	-6.4*	-1	i	i
CCC(=O)Nc1cc2nn(-c3ccc(OC)cc3)nc2cc1C	i	-3	-6.6*	.	i	i
COc1ccc(C(=O)NC(C)CCn2cccn2)cc1OC1CCN(C(C)C)CC1 (centres undefined)	i	3	-9.8*	1	13%*	i
Cc1cc(C)c(NC(=O)COC(=O)c2cccc3c2C(=O)c2ccccc2C3=O)c(C)c1	i	0	-5.1*	-5	i	i
COc1ccc(C(CNC(=O)CSc2ccccc2F)N2CCOCC2)cc1 (centres undefined)	i	-5	i	9	.	.
Cc1ccccc1C(=O)c1cccn1CC(=O)NC(C)c1ccccc1 (centres undefined)	i	0	-6.8*	.	35%*	i
Cc1nc2ccccc2n1CSc1ccccc1	i	0	i	.	i	i
CN(Cc1ccccn1)C(=O)c1cc(COc2ccc(F)cc2Cl)on1	.	.	.	5	.	.
CNC(C)C(=O)NC(C(=O)NC(C)C(=O)Nc1cccc2ccccc12)C(C)C (centres undefined)	.	.	.	35	.	.
COc1cc(-c2ccc(NC(=O)NC3CC3)c(OC)c2)ccc1NC(=O)NC1CC1	i	-2	i	.	.	.
OC(CNc1ccccc1)Cn1ccc2ccccc21 (centres undefined)	i	-2	i	-3	.	.
COc1ccc(/C=C2/SC(=S)N(NS(=O)(=O)c3ccccc3)C2=O)cc1	i	0	-4.9*	.	45%*	i
COCCCNC(=O)c1ccc(N2CCCC2)c(NS(=O)(=O)c2ccc(C)cc2)c1	i	7	i	.	.	.
C=CC[C@H](CC(=O)NCCO)C(=O)NC[C@@H](OC(=O)[C@H](CC=C)CC(=O)OC(C)(C)C)c1ccccc1	.	-1	.	15	.	.
COc1ccc(Oc2nc(-c3ccccn3)ncc2OC)cc1	i	-2	i	-3	.	.
COc1ccc2nc(NC(=O)CSc3n[nH]c(N)n3)sc2c1	i	-3	i	-16	.	.
O=C(Nc1nc(-c2cccs2)c(-c2ccccc2)s1)c1ccco1	i	-6	i	5	.	.
C[C@H](CO)N1C[C@H](C)[C@@H](CN(C)Cc2ccc3c(c2)OCO3)Oc2ccc(NC(=O)Cn3cnnn3)cc2C1=O	.	0	.	7	.	.
C=CCn1c(CSc2nc3ccccc3s2)nnc1SCC(=O)NCc1ccccc1	i	0	-5.6*	.	62%*	i
CCCn1c(SCc2cc(=O)oc3ccc4ccccc4c23)n[nH]c1=O	i	-1	-5.4*	-3	i	i
SMILES	CHT PAM	beta cell repl	CHT inh	H9c2 TAG inh	CHT block conf	HEK293 CHT ctr
CCc1ccccc1NC(=O)c1ccc(CN2CCC(Cc3ccccc3)CC2)cc1	i	-6	-9.6*	.	48%*	i
CC(NS(=O)(=O)c1ccccc1)C(c1cccs1)N1CCOCC1 (centres undefined)	i	0	i	-4	.	.
COc1ccc(Cl)cc1NC(=O)CN1CCc2ccccc21	i	0	i	-2	.	.
COc1ccc2c(c1)c1ncn(CCN3CCCCC3)c(=O)c1n2C	i	1	i	.	.	.
CCCCNC(=O)/C(C#N)=C/c1ccc(-c2ccc(S(=O)(=O)N3CCOCC3)cc2)o1	i	0	-5*	.	69%*	i
Cc1ccc(N2CC(C(=O)N3CCN(c4ccccn4)CC3)CC2=O)cc1 (centres undefined)	.	.	.	-13	.	.
CC(=O)Oc1ccc(/C(C)=N\N2CCN(Cc3ccc(Cl)cc3)CC2)cc1	i	2	i	.	.	.
CC(C)C(NC(=O)c1ccccc1Br)c1ccccc1 (centres undefined)	i	0	-5.3*	-7	i	i
Cc1cccc(-n2cc(CN3CCN(Cc4nccn4C)CC3)c(-c3cccc(F)c3)n2)c1	i	-5	-9.7*	-4	20%*	i
Cn1c(/C=N/Nc2nc3ccccc3[nH]2)nc2ccccc21	i	-6	i	.	.	.
Cn1c(SCc2ccc(C#N)cc2Cl)nc2ccccc21	i	-1	-11*	.	3.8%*	i
CCOc1cc(/C=C2\C(=O)ON=C2c2ccccc2)cc(Br)c1O	i	-7	-5.6*	.	44%*	i
O=C(O)c1cc([N+](=O)[O-])cc([N+](=O)[O-])c1N1CCN(c2cccc(C(F)(F)F)c2)CC1	i	0	-5.3*	.	i	i
CC(C)c1ccc(/C=C(\NC(=O)c2ccccc2)C(=O)NCCCn2ccnc2)cc1	i	3	-8.2*	.	23%*	i
COc1cc2c(cc1OC)/C(=C/C(=O)c1ccccc1F)NCC2	i	3	-5.3*	.	52%*	i
CSCC[C@@H](C(=O)NCCCCCCCCCCC(=O)N1CCN(C(=O)OC(C)(C)C)CC1)n1cc(CCO)nn1	i	0	-6.4*	1	40%*	i
CN(C(=O)c1cc(S(=O)(=O)N2CCCCC2)c[nH]1)C1CCCCC1	i	-2	-5.1*	-12	i	i
CC12CCC(C(=O)C1)C1(C)CCCC(=O)C21 (centres undefined)	.	.	.	3	.	.
Cc1cc(NC(=O)CSc2cc(C)c3ccccc3n2)no1	.	7	.	26	.	.
CC1(C)CC(C(CC(=O)O)c2ccccc2)CCO1 (centres undefined)	i	-2	i	.	.	.
Cc1ccc2cc3c(NS(=O)(=O)c4cccc5nonc45)nn(CC(C)C)c3nc2c1	i	-3	-6*	.	64%*	i
CCN(CC)C(=O)N1CCN(S(=O)(=O)c2ccc(C)c(C)c2)CC1	i	0	-7.4*	-35	37%*	i
Cc1cc(SCc2cc(=O)n3ccsc3n2)nc2ccccc12	i	0	-13*	.	-1.4%*	i
CCCCn1nc2cc(C(=O)NC3CCCc4ccccc43)ccc2c1OCC (centres undefined)	i	-2	-9.6*	14	21%*	i
CCC(C)(C)c1ccc(Oc2cccc(C(=O)O)c2)cc1	i	0	i	.	.	.

Screening results as filed in PubChem.
